Laboratory results from PubChem BioAssay (NCATS).
Results filed as inconclusive are left out. The source made the active and inactive calls. Calls follow the shape of the dose curve; as a rule, active = well fitted inhibition curve with a large enough effect; inconclusive = small, poorly fitted or top-dose-only effect; inactive = flat fitted curve, though single readings scatter.

What follows are compounds tested on CRL-7250 (assay: qHTS assay to identify novel small-molecules to repurpose for Merkel cell carcinoma treatment (AID 1296009; also: nearly all actives have a fitted effect of over 60% in size)). Conditions: MCC and control cell lines, CellTiter-Glo viability, 72 h; at 44.8 µM (top of the series) unless noted.
How it was run: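 Cells were treated for 72 hr at 37 degree celsius with compounds in 8- or 11-point dose response. Viability was read by CellTiter-Glo luminescence, normalized to no-cell (cytotoxicity) and DMSO controls.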

| Compound | outcome |
| --- | --- |
| O=C(N[C@H](CO)[C@H](O)c1ccc([N+](=O)[O-])cc1)C(Cl)Cl | inactive |
| CN1CCN(C(=O)C2CCCCC2)CC1 | inactive |
| O=C(COCCOCCOCC(=O)Nc1c(I)cc(I)c(C(=O)O)c1I)Nc1c(I)cc(I)c(C(=O)O)c1I | inactive |
| O=S(=O)(O)CCS | inactive |
| O=C(CO)[C@@H](O)[C@H](O)[C@@H](O)CO | inactive |
| CCC[C@@H]1C[C@@H](C(=O)N[C@@H]([C@H]2O[C@H](SC)[C@H](O)[C@@H](O)[C@H]2O)[C@@H](C)O)N(C)C1 | inactive |
| Cc1c(C)c2c(c(C)c1O)CCC(C)(COc1ccc(CC3SC(=O)NC3=O)cc1)O2 (stereo not given) | inactive |
| Cc1nc(-c2ccc(Cl)cc2)oc1COC(C)(C)C(=O)O | inactive |
| C/C(=N\O)[C@@H](C)NCC(C)(C)CN[C@H](C)/C(C)=N/O | inactive |
| CC(=O)CC/C=C(\C)CC/C=C(\C)CC/C=C(\C)CCC=C(C)C | inactive |
| Cc1onc(-c2ccccc2)c1-c1ccc(S(N)(=O)=O)cc1 | inactive |
| CC1(C)Oc2ccc(C#N)cc2[C@@H](N2CCCC2=O)[C@@H]1O | inactive |
| Cc1ccc(C(C)C)c(O)c1 | inactive |
| C[C@@H]1C[C@H]2[C@@H]3C[C@H](F)C4=CC(=O)C=C[C@]4(C)[C@@]3(F)[C@@H](O)C[C@]2(C)[C@@]1(O)C(=O)CO | inactive |
| NC1CCN(c2nc3c(cc2F)c(=O)c(C(=O)O)cn3-c2ccc(F)cc2F)C1 (stereo not given) | inactive |
| Nc1ncnc2c1ncn2[C@@H]1O[C@H](CO)[C@@H](O)[C@H]1O | inactive |
| O=C(CCCl)NCCc1ccccc1 | inactive |
| CC[N+](C)(CC)CCOC(=O)C1c2ccccc2Oc2ccccc21 | inactive |
| CC(C)OC(=O)OCOP(=O)(CO[C@H](C)Cn1cnc2c(N)ncnc21)OCOC(=O)OC(C)C | inactive |
| CCn1cc(C(=O)O)c(=O)c2cc(F)c(N3CCNC(C)C3)c(F)c21 (stereo not given) | inactive |
